The campaign covered roughly 410,000 compounds. About 18,000 (4.4%) were called active. Roughly 7% stayed inconclusive and do not appear here. For the sample, actives were picked, then their nearest neighbours and some compounds at random. Values without a mark were called inactive. Cut-off read from the data, not from the text of the source: active = activity change below about -60%; inconclusive = no clear call, values can overlap the other calls; inactive = above about -39%.
assay: qHTS Assay for inhibitors of the human cytomegalovirus (HCMV); settings: HFF cells, HCMV-luciferase reporter, 72 h; at 57.5 µM; stronger effect = lower value
How it was run: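 Inhibition of viral replication was scored as loss of reporter luminescence in HFFs infected with HCMV-luciferase (MOI 1 PFU/cell) for 72 h; compounds tested at 2 doses, normalized to buffer and Salinomycin controls.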
% is set by controls: 0 for no effect and ±100 for the full control effect.

**Q.** For `Cc1cccc(N2CCN(C(=O)c3cnc(N4CCCC4)nc3C)CC2)c1C`, which activity change, negative = inhibition is on record?
**A.** The activity change, negative = inhibition was -23.5%.

**Q.** For `CN1c2ccccc2[C@@]2(CCN=C2N2CCOC2=O)[C@H]1c1cn(C)c2ccccc12`, which activity change, negative = inhibition is on record?
**A.** Its activity change, negative = inhibition is 7.43%.

**Q.** Which activity change, negative = inhibition does the source give for `COc1ccc(CCn2c(O)c(C=NCCCn3ccnc3)c(=O)[nH]c2=O)cc1OC` here?
**A.** The activity change, negative = inhibition was -107% (active).

**Q.** With `CC(C)C(C(=O)NC(C)(C)CC(C)(C)C)N1C(=O)C(=O)c2ccccc21` (stereo unspecified) as the compound, how does the activity change, negative = inhibition read?
**A.** Its activity change, negative = inhibition is 229%.

**Q.** For `COc1ccc(S(=O)(=O)Nc2cc(C)on2)cc1NC(C)=O`, which activity change, negative = inhibition is on record?
**A.** Its activity change, negative = inhibition is 61.3%.

**Q.** With `CCOc1ccc(S(=O)(=O)Nc2ccncc2)c(C)c1C` as the compound, how does the activity change, negative = inhibition read?
**A.** Its activity change, negative = inhibition is -26.1%.

**Q.** With `CC(C)(C)c1ccc(C(=O)Nc2ccc3c(c2)CCCN3C(=O)c2cccs2)cc1` as the compound, how does the activity change, negative = inhibition read?
**A.** Its activity change, negative = inhibition is -80.2% (active).

**Q.** With `Cc1ccc(C)c(OCc2cc(C(=O)N3CCN(c4cnccn4)CC3)no2)c1` as the compound, how does the activity change, negative = inhibition read?
**A.** Its activity change, negative = inhibition is -30.5%.

**Q.** Which activity change, negative = inhibition does the source give for `CCOC(=O)c1cc(NC(=O)c2ccc(F)cc2)c(=O)n2c1oc1ccccc12` here?
**A.** Its activity change, negative = inhibition is -11.8%.

**Q.** With `Cc1ccc(C(=O)Nc2ccc(C(=O)O)cc2)cc1S(=O)(=O)Nc1ccccc1` as the compound, how does the activity change, negative = inhibition read?
**A.** Its activity change, negative = inhibition is 6.44%.

**Q.** Which activity change, negative = inhibition does the source give for `CCOc1cc(N2CCOCC2)c(OCC)cc1NC(=O)COc1cccc2cccnc12` here?
**A.** Its activity change, negative = inhibition is -104% (active).

**Q.** For `O=C(c1ccc2c(c1)N(Cc1ccccc1F)C(=O)c1ccccc1S2(=O)=O)N1CCOCC1`, which activity change, negative = inhibition is on record?
**A.** The activity change, negative = inhibition was 5.01%.

**Q.** With `O=C(Cc1csc(Nc2nc(=S)[nH]c3ccccc23)n1)NCCCN1CCN(c2cccc(Cl)c2)CC1` as the compound, how does the activity change, negative = inhibition read?
**A.** The activity change, negative = inhibition was 2.37%.

**Q.** For `COc1ccc(CCNC(=O)c2cc(=O)c3c(C)cc(C)cc3o2)cc1OC`, which activity change, negative = inhibition is on record?
**A.** Its activity change, negative = inhibition is -6.54%.

**Q.** For `O=C(CCNc1n[nH]c(=O)[nH]c1=O)N/N=C\c1ccc(Br)cc1`, which activity change, negative = inhibition is on record?
**A.** Its activity change, negative = inhibition is 0%.

**Q.** For `CCCNC(=O)c1ccc(Cn2c(SCC(N)=O)nc3ccccc3c2=O)cc1`, which activity change, negative = inhibition is on record?
**A.** The activity change, negative = inhibition was 4.58%.

**Q.** With `Nc1nc(SCC(=O)NCCN2CCOCC2)nc2sc3c(c12)CCC3` as the compound, how does the activity change, negative = inhibition read?
**A.** The activity change, negative = inhibition was 5.31%.

**Q.** With `COc1ccc(NC(=O)CSc2nc3ccccc3n2CC(=O)N2CCCCC2C)cc1` (stereo unspecified) as the compound, how does the activity change, negative = inhibition read?
**A.** Its activity change, negative = inhibition is -20.6%.

**Q.** Which activity change, negative = inhibition does the source give for `CCOC(=O)[C@]12CCC=C1N(CCC1=CCCCC1)C(=O)[C@H](CC(=O)NCc1ccc(C)o1)C2` here?
**A.** The activity change, negative = inhibition was -0.404%.

**Q.** For `O=C(NC1CCN(Cc2ccccc2)CC1)c1ccc(Cn2c(=O)c3ccccc3n(Cc3cccc(F)c3)c2=O)cc1`, which activity change, negative = inhibition is on record?
**A.** Its activity change, negative = inhibition is -15.8%.

**Q.** For `CCCCC[C@H](C)N1C[C@@H](COCc2ccccc2)Oc2cc(N3CCC[C@@H]3CO)ccc2S1(=O)=O`, which activity change, negative = inhibition is on record?
**A.** The activity change, negative = inhibition was 15%.

**Q.** For `O=C(O)c1ccc(Cn2cnc3c(=S)nc[nH]c32)cc1`, which activity change, negative = inhibition is on record?
**A.** The activity change, negative = inhibition was 1.65%.

**Q.** For `COC(=O)c1ccc(Cn2c(SCC(=O)N(C)c3ccccc3)nc3ccccc32)cc1`, which activity change, negative = inhibition is on record?
**A.** The activity change, negative = inhibition was -6.59%.

**Q.** Which activity change, negative = inhibition does the source give for `CCCCCn1c(=O)[nH]c2cc(C(=O)Nc3ccc(F)cc3)ccc2c1=O` here?
**A.** The activity change, negative = inhibition was 3.61%.

**Q.** Which activity change, negative = inhibition does the source give for `Cc1ccccc1NC(=O)COC(=O)c1cc(C)n(C2CC2)c1C` here?
**A.** The activity change, negative = inhibition was -2.16%.

**Q.** Which activity change, negative = inhibition does the source give for `CCOc1ccc(Nc2nc3c(S(=O)(=O)c4cccc(Cl)c4)nnn3c3ccsc23)cc1` here?
**A.** The activity change, negative = inhibition was 16.8%.

**Q.** Which activity change, negative = inhibition does the source give for `O=C(NCc1ccccc1CN1CCCC1)c1cccc(S(=O)(=O)Nc2ccc(F)cc2)c1` here?
**A.** The activity change, negative = inhibition was 56.8%.

**Q.** With `O=C(Nc1ccc2c(c1)OCCO2)C1c2ccccc2OCC(=O)N1Cc1ccccn1` (stereo unspecified) as the compound, how does the activity change, negative = inhibition read?
**A.** The activity change, negative = inhibition was 3.21%.

**Q.** Which activity change, negative = inhibition does the source give for `COc1ccc(NC(=O)CSC2=Nc3ccccc3C3=NC(CC(=O)NCc4ccccc4OC)C(=O)N23)cc1Cl` (stereo unspecified) here?
**A.** The activity change, negative = inhibition was 17.7%.

**Q.** Which activity change, negative = inhibition does the source give for `Cc1ccc(S(=O)(=O)c2nnn3c2nc(N2CCN(c4ccccc4F)CC2)c2cc(Cl)ccc23)cc1C` here?
**A.** Its activity change, negative = inhibition is 11.3%.

**Q.** With `CCCN(CCC)CCCNC(=O)Cn1cc2c(n1)-c1c(oc(C(=O)N3CCCC3)c1C)CC2` as the compound, how does the activity change, negative = inhibition read?
**A.** Its activity change, negative = inhibition is -39.7%.

**Q.** For `CCOC(=O)c1ccc(NC(=O)CC2C(=O)N(c3ccccc3)C(=O)N2Cc2cccs2)cc1` (stereo unspecified), which activity change, negative = inhibition is on record?
**A.** The activity change, negative = inhibition was 16.8%.

**Q.** For `O=C(NCCS(=O)(=O)NCc1ccc(F)cc1)c1ccccc1`, which activity change, negative = inhibition is on record?
**A.** Its activity change, negative = inhibition is -9.67%.

**Q.** For `CC(C)(O)C#Cc1ncc(C(F)(F)F)cc1Cl`, which activity change, negative = inhibition is on record?
**A.** Its activity change, negative = inhibition is -30.8%.

**Q.** Which activity change, negative = inhibition does the source give for `CN(CCCC(=O)Nc1nccs1)S(=O)(=O)c1ccc(Cl)cc1` here?
**A.** Its activity change, negative = inhibition is -64.7% (active).

**Q.** For `Cc1cccc(CN2CCN(C3CN(Cc4cn(Cc5cc(C)cc(C)c5)nn4)S(=O)(=O)C3)CC2)c1` (stereo unspecified), which activity change, negative = inhibition is on record?
**A.** The activity change, negative = inhibition was -101% (active).

**Q.** For `COc1ccccc1NC(=O)c1cc(Cl)nnc1Cl`, which activity change, negative = inhibition is on record?
**A.** The activity change, negative = inhibition was -22.5%.

**Q.** For `CCOC(=O)c1ccc(NC2=CC(c3ccc(OCC)cc3)N(c3ccc(C(=O)OCC)cc3)C2=O)cc1` (stereo unspecified), which activity change, negative = inhibition is on record?
**A.** The activity change, negative = inhibition was 18.7%.

**Q.** With `COc1ccc(-c2noc(CSc3nc4ccc(C)cc4[nH]3)n2)cc1` as the compound, how does the activity change, negative = inhibition read?
**A.** The activity change, negative = inhibition was -38.7%.

**Q.** For `CCN(C(=O)c1sc2cc(OC)ccc2c1Cl)c1ccccc1`, which activity change, negative = inhibition is on record?
**A.** The activity change, negative = inhibition was -99.2% (active).

**Q.** For `COc1ccc(NC(=O)C(CC(C)C)NS(=O)(=O)c2ccc3c(c2)CCN3C(C)=O)cc1OC` (stereo unspecified), which activity change, negative = inhibition is on record?
**A.** Its activity change, negative = inhibition is -16%.

**Q.** For `COc1ccc(C(C)=O)cc1COc1ccc(Cl)c(C)c1`, which activity change, negative = inhibition is on record?
**A.** Its activity change, negative = inhibition is -1.3%.

**Q.** For `Cc1nnc(SCC(=O)Nc2cccc(N)c2)n1-c1ccccc1`, which activity change, negative = inhibition is on record?
**A.** The activity change, negative = inhibition was 5.74%.

**Q.** Which activity change, negative = inhibition does the source give for `Cc1ccc2cccc(NC(=O)c3cccc4ccccc34)c2n1` here?
**A.** The activity change, negative = inhibition was -10.4%.

**Q.** For `Cc1ccc(Nc2nc(Cl)c(C=O)s2)cc1`, which activity change, negative = inhibition is on record?
**A.** The activity change, negative = inhibition was -12.1%.

**Q.** With `COc1ccccc1CNc1ccc(-c2nc(-c3ccccc3C)no2)cc1[N+](=O)[O-]` as the compound, how does the activity change, negative = inhibition read?
**A.** Its activity change, negative = inhibition is 3.35%.

**Q.** For `Cc1ccc(CNC(=O)CCc2c(C)nn(-c3ccc(N4CCCC4)nn3)c2C)cc1`, which activity change, negative = inhibition is on record?
**A.** Its activity change, negative = inhibition is 19.6%.

**Q.** For `CN(c1ccccc1)S(=O)(=O)c1cc(C(=O)Nc2nc3ccccc3[nH]2)ccc1Cl`, which activity change, negative = inhibition is on record?
**A.** Its activity change, negative = inhibition is -61.3% (active).

**Q.** With `COc1ccc(-c2cc(NCc3ccc(F)cc3)n3cnnc3n2)cc1` as the compound, how does the activity change, negative = inhibition read?
**A.** Its activity change, negative = inhibition is -27.8%.

**Q.** For `Cc1ccc(CC2CC(=O)N(c3nc(C)cc(C)n3)C2=O)cc1` (stereo unspecified), which activity change, negative = inhibition is on record?
**A.** The activity change, negative = inhibition was -6.32%.

**Q.** Which activity change, negative = inhibition does the source give for `Cc1cc(NC(=O)COn2nnc3ccccc32)no1` here?
**A.** The activity change, negative = inhibition was 29.8%.

**Q.** For `CCOC(=O)C1CCN(c2csc3ccc(C)cc3c2=O)CC1`, which activity change, negative = inhibition is on record?
**A.** The activity change, negative = inhibition was -4.71%.

**Q.** With `Cc1ccccc1N1CCN(C(=O)c2cccnc2)CC1` as the compound, how does the activity change, negative = inhibition read?
**A.** Its activity change, negative = inhibition is -6.56%.

**Q.** With `O=C1C(=O)N(CC2COc3ccccc3O2)c2ccccc21` (stereo unspecified) as the compound, how does the activity change, negative = inhibition read?
**A.** The activity change, negative = inhibition was -62.4% (active).

**Q.** With `CCCCc1c(-c2ccc(Br)cc2)ncn1CCc1ccccc1OC` as the compound, how does the activity change, negative = inhibition read?
**A.** The activity change, negative = inhibition was -102% (active).

**Q.** For `COc1ccc(C(=O)c2oc3ccccc3c2NC(=O)COc2cccc(C)c2)cc1`, which activity change, negative = inhibition is on record?
**A.** Its activity change, negative = inhibition is 9.86%.

From PubChem BioAssay AID1259415 (National Center for Advancing Translational Sciences (NCATS), 2018)
